Assay results published in PubChem BioAssay AID1024 (Sanford-Burnham Center for Chemical Genomics, 2008).
Among all 96,000 compounds or so, about 1,400 (1.5%) were called active.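 How the source made its calls: active means activation factor of 2 or more for CYP2C9 at a 5 µM dose; inactive means the rest.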 The full list was thinned out, with actives kept by preference.

These compounds were tested against Cytochrome P450 2C9 (Homo sapiens) (UniProt P11712) (assay: enhancers of cytochrome P450 2C9 turnover – biochemical, luminescence, primary screen (AID 1024;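 further: 0 = sulfaphenazole-blocked wells and 1 = vehicle-only wells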)). Settings: recombinant CYP2C9, luciferin-H conversion, at 5 µM, hits give high values, factor 1 = untreated enzyme, 0 = blocked.
Cytochrome P450 2C9 (Homo sapiens), sequence (P11712 whole entry, looked up): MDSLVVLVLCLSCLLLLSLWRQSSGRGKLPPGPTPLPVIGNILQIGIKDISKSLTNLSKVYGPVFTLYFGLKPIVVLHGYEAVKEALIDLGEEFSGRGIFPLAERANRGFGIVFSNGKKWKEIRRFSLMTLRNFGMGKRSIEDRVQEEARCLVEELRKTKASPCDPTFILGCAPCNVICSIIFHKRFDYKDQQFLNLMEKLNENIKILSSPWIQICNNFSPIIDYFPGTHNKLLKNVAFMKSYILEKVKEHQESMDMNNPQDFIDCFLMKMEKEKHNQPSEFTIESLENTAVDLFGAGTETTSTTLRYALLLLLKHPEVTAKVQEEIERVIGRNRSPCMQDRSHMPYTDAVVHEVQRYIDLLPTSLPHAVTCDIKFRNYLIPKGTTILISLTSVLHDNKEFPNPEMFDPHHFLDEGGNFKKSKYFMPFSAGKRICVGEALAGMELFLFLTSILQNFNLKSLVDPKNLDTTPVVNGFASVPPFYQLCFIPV

| SMILES | activation factor |
| --- | --- |
| CCOc1ccc(NC(=O)Nc2ccc(N(C)C(C)=O)cc2)cc1 | 1.1 (inactive) |
| N#Cc1ccsc1NC(=O)CN1CCCCC1 | 1.2 (inactive) |
| CCOc1ccc(NC(=O)C2CC(=O)N=C(N)S2)cc1 (configuration not stated) | 1 (inactive) |
| Cc1onc(-c2c(Cl)cccc2Cl)c1C(=O)c1c[nH]c(C(=O)NC2CC2)c1 | 0.9 (inactive) |
| Cc1ccc(N2CCN(/N=C/c3cccs3)CC2)cc1 | 1.1 (inactive) |
| CCCn1c(C(Cc2ccccc2)NC(=O)COC)nc2ccccc21 (configuration not stated) | 0.3 (inactive) |
| O=C(CNS(=O)(=O)c1cccc(C(F)(F)F)c1)Nc1ccccc1F | 1.2 (inactive) |
| O=C(CCCCn1c(=O)[nH]c2ccccc2c1=O)NCc1ccc2c(c1)OCO2 | 0.3 (inactive) |
| CC1(C)CC(=O)C2=C(C1)N=C1SCCC(=O)N1C2c1ccc(C(F)(F)F)cc1 (configuration not stated) | 1.2 (inactive) |
| O=S(=O)(NCCOc1cccc2cccnc12)c1ccc(F)cc1 | 3.3 (active) |
| CC(=O)Nc1ccc(S(=O)(=O)N2CCCC2C(=O)O)cc1 (configuration not stated) | 1.1 (inactive) |
| COc1cc(C(=S)N2CCOCC2)cc(OC)c1OC(=O)c1cc([N+](=O)[O-])c(C)c([N+](=O)[O-])c1 | 0.9 (inactive) |
| CCOC(=O)c1c(NC(=O)c2ccc(N3CCOCC3)c([N+](=O)[O-])c2)sc(C)c1C | 0.9 (inactive) |
| CCN(CC)C(=O)CSc1nnc(-c2cccc(OC)c2)o1 | 1.6 (inactive) |
| O=C(/C=C/c1ccccc1)c1ccoc1 | 0.8 (inactive) |
| CCOc1ccc(S(=O)(=O)N2CCCCCC2)c2ccccc12 | 1.5 (inactive) |
| COC(=O)c1c(C)c(C)nc(N)c1C#N | 1.1 (inactive) |
| CCOc1cc(N2CCOCC2)c(OCC)cc1NC(=O)COc1cccc2cccnc12 | 1 (inactive) |
| O=C(Cn1nc(C(F)(F)F)c2c1CCC2)NCc1ccc(F)cc1 | 3.2 (active) |
| O=C(CSCc1ccccc1)N1CCc2ccccc21 | 1.1 (inactive) |
| COc1ccccc1C(=O)Oc1ccc(N2C(=O)CCC2=O)cc1 | 2.1 (active) |
| Cc1ccc(S(=O)(=O)NCCN2CCOCC2)cc1C | 0.8 (inactive) |
| COc1ccccc1Cc1nc(-c2ccc(C)cc2)no1 | 0.9 (inactive) |
| Cc1ccc(CNC(=O)C2CC(c3ccccc3[N+](=O)[O-])=NO2)o1 (configuration not stated) | 1.2 (inactive) |
| O=C(Nc1ccc2sc3ccccc3c(=O)c2c1)c1ccccc1Cl | 1.1 (inactive) |
| O=C(N/N=C/c1ccsc1)c1cc(O)cc(O)c1 | 0.9 (inactive) |

| SMILES | activation factor |
| --- | --- |
| COc1ccc(C2SCCN2S(=O)(=O)c2ccccc2)cc1OC (configuration not stated) | 2.1 (active) |
| Cc1c(Nc2nc3ccccc3nc2NS(=O)(=O)c2cccs2)c(=O)n(-c2ccccc2)n1C | 0.5 (inactive) |
| Cc1cccc(C)c1NC(=O)CCS(=O)(=O)c1cccc2nsnc12 | 1 (inactive) |
| COc1ccc(CCNC(=O)COC(=O)c2ccc[nH]c2=O)cc1 | 0.8 (inactive) |
| O=C(COc1ccc(Br)cc1F)NC1CCN(Cc2ccccc2)CC1 | 0.7 (inactive) |
| COc1cc(C2C(C(=O)OCCC#N)=C(C)NC3=C2S(=O)(=O)c2ccccc23)cc(OC)c1OC (configuration not stated) | 0.5 (inactive) |
| Clc1ccc(Cl)c(Oc2ccc(Oc3nc(Cl)ccc3Cl)cc2)n1 | 2 (active) |
| CCC(C)NC(=O)c1c(N)n(/N=C/c2cccs2)c2nc3ccccc3nc12 (configuration not stated) | 0.8 (inactive) |
| COc1ccc(S(=O)(=O)NC(CC(=O)NCc2ccccc2OC)c2ccco2)cc1 (configuration not stated) | 1.4 (inactive) |
| COC(=O)c1cc(Cl)c(NC(=O)c2ccco2)cc1OC | 2.4 (active) |
| COc1ccc(N(CC(=O)N/N=C/c2cccc3c2OCCO3)S(=O)(=O)c2ccc(NC(C)=O)cc2)cc1 | 0.2 (inactive) |
| Cc1cccc(-n2cnc(C(=O)Nc3cccnc3)c2)n1 | 0.1 (inactive) |
| Cc1cc(NC(=O)Cn2nc(C(F)(F)F)c3c2CCCC3)no1 | 0.9 (inactive) |
| Cc1ccc2c(c1)-c1c(ssc1=S)C(C)(C)N2C(=O)CN1C(=O)c2ccccc2C1=O | 0.2 (inactive) |
| CC(C)CC(=O)Nc1cc(C(F)(F)F)ccc1N1CCOCC1 | 0.9 (inactive) |
| O=c1c2ccccc2nc2n1C(CSCc1cccc(C(F)(F)F)c1)CS2 (configuration not stated) | 0.6 (inactive) |
| Cc1ccsc1/C=C1\SC(N2CCOCC2)=NC1=O | 1.2 (inactive) |
| O=C(NC1CCCCC1)C1CC(=O)N(CCc2ccccc2)C1 (configuration not stated) | 1 (inactive) |
| Cc1nn(Cc2ccc(Cl)c(Cl)c2)c(C)c1NC(=O)c1cc(C2CC2)on1 | 0 (inactive) |
| CCOC(=O)C1CN(S(=O)(=O)c2ccc(F)cc2)C1 | 0.9 (inactive) |
| CCOc1ccccc1Nc1nnc(SCC(=O)Nc2cc(C)on2)s1 | 0.9 (inactive) |
| COc1cccc(C(=O)c2cc3ccc(O)cc3oc2=O)c1 | 0.1 (inactive) |
| O=C(NCc1ccccc1Cl)c1csc2c1CCCCC2 | 2.5 (active) |
| COc1ccc(NC(=O)C2CCCN(S(=O)(=O)c3cccc4cccnc34)C2)cc1 (configuration not stated) | 1.5 (inactive) |
| COc1ccc(S(=O)(=O)N2CCC(C(=O)N3CCc4ccccc4C3)CC2)cc1OC | 0.5 (inactive) |
| CCn1cc(C(=O)N/N=C(/C)c2ccc(F)cc2)c(=O)c2cc(F)c(N3CCCC3)cc21 | 0.9 (inactive) |

| SMILES | activation factor |
| --- | --- |
| Cc1ccc(N2CCN(C3=NC(=O)/C(=C\c4cccs4)S3)CC2)cc1 | 2.3 (active) |
| O=C1c2cccnc2C(=O)N1Cc1cccs1 | 0.9 (inactive) |
| Cc1ccc(NC(=S)NC2CCCC2)cc1 | 0.7 (inactive) |
| O=C(Nc1ccccc1C(F)(F)F)c1cc(-c2ccc(O)cc2)on1 | 3.3 (active) |
| COc1ccc(Cl)cc1S(=O)(=O)N1CCN(CC(=O)C(C)(C)C)CC1 | 2.4 (active) |
| O=C(NCc1ccc2c(c1)OCO2)C1CCCN(S(=O)(=O)c2cccs2)C1 (configuration not stated) | 0.1 (inactive) |
| Cc1cc(OCCOc2cccc3cccnc23)c(C)cc1Cl | 2.7 (active) |
| Cc1cc(SCC(=O)c2ccccc2)nc(SCC(=O)c2ccccc2)n1 | 0.3 (inactive) |
| N#Cc1ccc(-c2ccc(Cl)cc2)nc1Oc1ccc(F)cc1 | 0.9 (inactive) |
| Cc1cc(C)c2c3c(sc2n1)C(c1ccccc1)C(C#N)=C(N)O3 (configuration not stated) | 0.9 (inactive) |
| COCc1cc(C)nc2sc3c(=O)n(-c4cccc5ccccc45)nnc3c12 | 0.7 (inactive) |
| Cc1csc(=NC(=O)c2ccccc2)n1CCO | 0.7 (inactive) |
| FC(F)(F)c1cccc(-c2cc3ccccc3nc2N2CCCC2)c1 | 0.9 (inactive) |
| O=S(=O)(NCC1CCCO1)c1ccc2ccccc2c1 (configuration not stated) | 3 (active) |
| CCOC(=O)N1CCN(CC(=O)c2c(C)[nH]c3ccccc23)CC1 | 1.6 (inactive) |
| COc1ccc(Cl)cc1C(=O)Nc1ccc(N(C)C(C)=O)cc1 | 3.1 (active) |
| COC(=O)/C=C/C(=O)NCc1ccco1 | 1 (inactive) |
| c1ccc(COc2ccccc2CNCc2cccnc2)cc1 | 1.1 (inactive) |
| Cc1nc(Cl)c2oc3ccccc3c2n1 | 0.9 (inactive) |
| O=C(CSCc1ccc([N+](=O)[O-])cc1)NCCSCc1ccccc1 | 0.6 (inactive) |
| O=C(CN1CCOCC1)Nc1ccc(NC(=O)CN2CCOCC2)c(Cl)c1 | 1 (inactive) |
| COc1ccccc1NC(=S)NC(=O)C(C)C | 0.9 (inactive) |
| C=CCc1cccc2cc(C(=O)N3CCN(C(=O)OCC)CC3)c(=O)oc12 | 2.1 (active) |
| CCOC(=O)N1CCN(C(=O)c2n[nH]c(=O)c3ccccc23)CC1 | 1 (inactive) |
| COc1ccc(Cl)cc1S(=O)(=O)Nc1cccc(C(=O)O)c1 | 0.9 (inactive) |
| COc1ccc(CCNS(=O)(=O)c2ccc(F)cc2)cc1OC | 0.2 (inactive) |

| SMILES | activation factor |
| --- | --- |
| Cc1ccc(S(=O)(=O)NCC(=O)OCC(=O)N2CCc3ccccc32)cc1 | 1.3 (inactive) |
| O=S(=O)(c1cccs1)N1CCN(Cc2ccccc2)CC1 | 0.3 (inactive) |
| Cn1c(=O)c2c(nc(N3CCCCCC3)n2CC(=O)c2ccc(Br)cc2)n(C)c1=O | 0.8 (inactive) |
| COc1cc(OC)c(C(=O)Nc2ccc(N(C)C)cc2)cc1OC | 0.7 (inactive) |
| O=C(NCc1ccco1)C1CCCN(S(=O)(=O)c2ccccc2)C1 (configuration not stated) | 0.7 (inactive) |
| COc1ccc(S(=O)(=O)N2CCCC2)c(C)c1C | 2.5 (active) |
| O=C(CN1CCOCC1)Nc1ccccc1 | 0.9 (inactive) |
| O=[N+]([O-])c1ccc(NCCCN2CCOCC2)c(Cl)c1 | 0.9 (inactive) |
| O=C(Cc1ccc(F)cc1)NC1CCCC1 | 1.4 (inactive) |
| O=C(NNC(=O)c1cccnc1)Nc1ccccc1 | 1.1 (inactive) |
| O=S(=O)(c1cccs1)N1CCc2ccccc2C1 | 3.1 (active) |
| O=C(O)C1CC=CCC1C(=O)Nc1ccccc1C(=O)N1CCN(c2ccccc2)CC1 (configuration not stated) | 0.9 (inactive) |
| CC1CC(C)CN(S(=O)(=O)c2cccc(C(=O)N3C(=O)c4cccc(N)c4C3=O)c2)C1 (configuration not stated) | 0.9 (inactive) |
| Cc1nn(-c2ccccc2)c(Cl)c1C(=O)Nc1ccccc1 | 1.5 (inactive) |
| Cc1ccc(S(=O)(=O)N(C)CC(=O)N2CCc3ccccc32)cc1 | 2.3 (active) |
| CCN(c1ccccc1)S(=O)(=O)c1ccc(NC(=O)C(C)(C)C)cc1 | 0.7 (inactive) |
| COc1ccc(S(=O)(=O)N2CCCCC2)cc1Br | 2.1 (active) |
| CO/N=C/c1ccc(N2CCN(C(=O)c3cccc(Cl)c3)CC2)c([N+](=O)[O-])c1 | 0.9 (inactive) |
| CCN(c1ccccc1)S(=O)(=O)c1ccc(N)cc1 | 2.4 (active) |
| Cc1cccc(NC(=O)C2CCCN2S(=O)(=O)c2ccc(F)cc2)c1C (configuration not stated) | 2.5 (active) |
| COC(=O)c1ccccc1NC(=O)Cn1nc(C(F)(F)F)c2c1CCC2 | 0.8 (inactive) |
| O=C(c1ccc2c(c1)OCCO2)C1CCN(S(=O)(=O)c2cccc(F)c2)CC1 | 1.2 (inactive) |
| O=C(Nc1ccc(Br)cc1)c1cccc(NC(=O)C2C3CC4OC(=O)C2C4C3)c1 (configuration not stated) | 0.3 (inactive) |
| C=CCn1c(COc2cccc3cccnc23)nnc1SCC(=O)OC | 4.1 (active) |
